In the library only some 4.8% were active in any assay of this set; here they are far more common.
ATXN2 expr inh: ATXN2 expression inhibition. HEK-293 ATXN2-luciferase reporter, luminescence, 24 h. Potency, µM (series often up to 57 µM), actives largely listed as inhibitors. 360,000 compounds, 0.72% hits. AID 1745845; also: nearly all actives have a fitted effect of over 55% in size
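qHTS (up to 57 uM final) was run with 24 h compound exposure of reporter cells at 37 °C. Each well was multiplexed: SteadyGlo luminescence measured ATXN2-luciferase expression after a fluorogenic Gly-Phe-AFC viability readout (25 uM final).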
USP1-UAF1 inh: inhibitors of human USP1/UAF1 deubiquitinase; 390,000 compounds, 0.23% hits; AID 743255; recombinant USP1/UAF1, Ub-Rhodamine cleavage fluorescence; Potency, µM (highest dose often 57.1 µM), hits mostly inhibitors; also: nearly all actives have a fitted effect of over 60% in size
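USP1/UAF1 complex at 1 nM was preincubated with compound for 15 min at room temperature, then Ub-Rho substrate (150nM final) was added. Fluorescence (480/540 nm) was read kinetically, 6 reads every 60 seconds.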
S2 tox: viability counter-screen for ATXN expression inhibitors. AID 651635. 400,000 compounds, 0.49% hits. Potency, µM (top dose mostly 56.7 µM), hits mostly cytotoxic. S2 cells (HEK-293 line with an ATXN2-luciferase reporter) viability, CellTiter-Fluor protease fluorescence, 24 h; also: nearly all actives have a fitted effect of over 40% in size
USP2a block: blocks human ubiquitin-specific protease USP2a; AID 463254; 330,000 compounds, 0.01% hits; Potency, µM (series often up to 38.3 µM), hits mostly inhibitors; USP2 core, Ub-CHOP2 coupled fluorogenic reporter, 485/531
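Deubiquitinase activity read as fluorescence (485/531 nm) after Ub-CHOP2 cleavage activates the enterokinase reporter on its substrate; USP2 core 10nM, Ub-CHOP2 and substrate 25nM each, 30min compound preincubation then 60min RT; data normalized to NEM, curves fitted.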
IL1B secr inh: inhibitors of inflammasome signaling (IL-1 beta secretion); THP-1 LPS/ATP IL-1B secretion, AlphaLISA, 16 h; active compounds read low; activity change, % at 57.5 µM; 360,000 compounds, 4.7% hits; in the data active = activity change below about -50%; inconclusive = mostly about -30% to -49%
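THP-1 cells pretreated 1 hr with compounds (up to 57.5 uM final), then stimulated with LPS (250 ng/mL final) plus ATP (1.25 mM final); secreted IL-1B measured by AlphaLISA after 16 hr, decreased signal indicating inhibition.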
Large screens that a line does not name were inactive; ! = not confirmed by another sample. Unless noted, calls follow the shape of the dose curve; as a rule, active = well fitted curve in the direction sought with a large enough effect; inconclusive = small, poorly fitted or top-dose-only effect, or another doubt; inactive = no such curve, though single readings can be large; an effect the other way counts as inactive or inconclusive.

O=C1NC[C@H](Cc2ccccc2)N(C[C@H]2CCCN2C[C@H](Cc2ccccc2)N2C[C@H](Cc3ccccc3)N(CC3CCCCC3)C(=O)C2=O)C1=O	ATXN2 expr inh inconclusive, S2 tox 17.8µM, IL1B secr inh -78.3 (no result: USP2a block)
CC[C@@]1(c2ccccc2)C(=O)N(C(=O)OC)N1C(=O)OC	S2 tox inconclusive, IL1B secr inh inconclusive
CCN1CCN(Cc2ccc(NC(=O)c3ccc(C)c(NC(=O)C(=O)c4c[nH]c5ccccc45)c3)cc2C(F)(F)F)CC1	ATXN2 expr inh 14µM!, S2 tox 14µM, IL1B secr inh -106
COc1ccc(Nc2nc(-c3cccs3)nc3ccccc23)cc1S(=O)(=O)N1CCOCC1	IL1B secr inh -66 (no result: USP2a block)
N=c1c2c(n(Cc3ccc(Cl)c(Cl)c3)c3c1CCC3)CCCC2	ATXN2 expr inh inconclusive, S2 tox inconclusive, IL1B secr inh -72.3
O=C(Nc1ccc(OCC(=O)N2CCC(Cc3ccccc3)CC2)cc1)c1ccco1	IL1B secr inh inconclusive
COCCCNCCOc1ccccc1-c1ccccc1	S2 tox inconclusive
O=C(Cc1ccccc1F)Nc1ccc(S(=O)(=O)N2CCCC2)cc1	IL1B secr inh -50.7
Cc1cc2nc(-c3ccc(C#N)cc3)c(Cc3cccc(F)c3)n2c(C)c1Br	ATXN2 expr inh inconclusive (no result: USP1-UAF1 inh, USP2a block)
CC(C)c1c(C(=O)N(C)CC2CCCN(C)C2)cnn1-c1nccc(-c2cccs2)n1 (stereo not given)	none (no result: ATXN2 expr inh, USP1-UAF1 inh, USP2a block, IL1B secr inh)
CC(C)(C)NCc1cc(Cl)ccc1OCc1cccs1	none
COc1ccc(NC(=O)C(=O)NCCc2sc(-c3ccc(Cl)cc3)nc2C)cc1	USP1-UAF1 inh inconclusive (no result: USP2a block, IL1B secr inh)
CC(C)c1ccc(-c2noc(SCC(=O)N3CCCCC3)n2)cc1	S2 tox inconclusive (no result: USP2a block, IL1B secr inh)
COC(=O)CCC(=O)NNC(=O)C1CC1(c1ccccc1)c1ccccc1 (stereo not given)	none
Cc1cc(F)ccc1N1CCC(N2CCN(CCC(C)C)C(CCO)C2)CC1 (stereo not given)	IL1B secr inh -66.0
O=C(NCc1cccnc1)/C(=C\c1ccc(-c2ccc(Br)cc2)o1)S(=O)(=O)c1ccccc1	ATXN2 expr inh 7.1µM, S2 tox 14µM, IL1B secr inh -105
CSc1ccccc1C(=O)N(C)C(c1ccccc1)c1ccccc1	ATXN2 expr inh inconclusive, USP1-UAF1 inh inconclusive
COCCn1c(N)c(C(=O)NCC2CCCO2)c2nc3ccccc3nc21 (stereo not given)	USP1-UAF1 inh 25.1µM (no result: S2 tox)
c1ccc2c(c1)CCN(c1ncnc3c1[nH]c1ccccc13)C2	ATXN2 expr inh inconclusive, S2 tox inconclusive, IL1B secr inh -84
COC(=O)c1ccccc1-c1c2ccc(=N)cc-2oc2cc(N)ccc12	ATXN2 expr inh inconclusive, USP2a block inconclusive, IL1B secr inh -92 (no result: S2 tox)
Cc1cc(N2CCN(Cc3nc(-c4ccc(Cl)cc4)oc3C)CC2)cc(C)n1	ATXN2 expr inh inconclusive (no result: IL1B secr inh)
Cc1c(N)cc[n+](CC(=O)c2ccccc2)c1C	IL1B secr inh -70
CC(C)c1ccc(NC(=O)NC2(C(=O)NCc3cccnc3)CCCCC2)cc1	none
O=C1/C(=C/c2cccc(F)c2)Oc2cc(O)ccc21	USP2a block inconclusive, IL1B secr inh -79 (no result: S2 tox)
O=C1C=C(c2ccccc2)C(=O)N1Nc1ccccc1	ATXN2 expr inh inconclusive, S2 tox inconclusive, IL1B secr inh -101.3
CCN(CC)CCCN(Cc1cc2cc3c(cc2[nH]c1=O)OCO3)C(=S)NC	none
O[C@@H]1CN(Cc2ccc(-n3cccn3)cc2)CC[C@H]1N1CCN(c2ccccc2F)CC1	ATXN2 expr inh inconclusive, S2 tox inconclusive, IL1B secr inh -62
CCOc1ccc(/C=C2/Sc3ccc(C(=O)N4CCOCC4)cc3N(C)C2=O)cc1OC	IL1B secr inh -62.0
Cc1cc2c(c(-c3cnccn3)c1)OC(CNC(=O)c1c(F)cccc1Cl)C2 (stereo not given)	none (no result: ATXN2 expr inh, USP1-UAF1 inh, USP2a block, IL1B secr inh)
CC1CN(c2ccc([N+](=O)[O-])c(NCCOc3ccccc3)c2)CC(C)N1 (stereo not given)	ATXN2 expr inh inconclusive, S2 tox inconclusive, IL1B secr inh -59.2
O=C(CCl)N1N=C(c2cccs2)CC1c1ccco1 (stereo not given)	ATXN2 expr inh 4.2µM, IL1B secr inh -100 (no result: S2 tox)
C#C[C@]1(O)CC[C@@H]2[C@@H]3CCc4cc(O)ccc4[C@H]3CC[C@@]21C	none (no result: USP1-UAF1 inh, S2 tox, USP2a block, IL1B secr inh)
C/C=C1\NC(=O)[C@H]2CSSCC/C=C/[C@H](CC(=O)N[C@H](C(C)C)C(=O)N2)OC(=O)C(C(C)C)NC1=O (stereo not given in full)	S2 tox 4.5µM (no result: ATXN2 expr inh, USP1-UAF1 inh, USP2a block, IL1B secr inh)
Cc1[nH]c2c(Cl)cccc2c1CCNC(=O)C1CCCCC1C(=O)OCC(F)(F)F (stereo not given)	IL1B secr inh -80
CCN1CCN(C(=O)c2ccc3c(Cl)c4c(nc3c2)CCCC4)CC1	IL1B secr inh -78

From PubChem
